Assay outcomes as filed in PubChem.
HepG2 viability = HepG2 cytotoxicity, counter-screen for TGF-b inhibitors | 410,000 tested, 0.76% active | AID 588856 | Potency, µM (highest dose often 46.1 µM), for the others: at the highest dose activity change, negative = cytotoxicity, usual class: cytotoxic | HepG2 CAGA-GFP viability, ATP luminescence, 18 h; also: potency is read from the fitted curve at half-maximal effect
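CellTiter-Glo luminescence gave cytotoxicity after 18 hours at 37 degrees C. The cells were HepG2 CAGA-GFP in 1% FBS DMEM, stimulated with 500 pg/mL TGF-beta after compound addition. %Activity was normalised to no-cell wells (complete cell-killing) and DMSO (no toxicity), and curves were fitted and classified.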
TGFb SMAD3 inh = inhibitors of TGF-b signaling | HepG2 CAGA-GFP TGF-b/SMAD3 reporter, GFP fluorescence, 18 h; TGF-beta stimulated, 500 pg/mL final | Potency, µM (series often up to 46.1 µM), without a hit: at the highest dose activity, negative = inhibition, usual class: inhibitors | 410,000 tested, 1.2% active; also: potency is read from the fitted curve at half-maximal effect; % is scaled to controls: 0 for no effect and ±100 for the full control effect; nearly all actives have a fitted effect of over 65% in size
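HEPG2 CAGA-GFP, 1000 cells/well; 2 h settle, 37 C; cpd via pin tool; TGF-b 500 pg/mL final; 18 h, 37 C; GFP imaging ex488/em500-530; %Activity normalised to -TGF-b and +DMSO controls; CRC fit, curve class.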
HT1080 IDH1KD tx = kills HT-1080 cells with IDH1 knockdown; 360,000 tested, 2% active; AID 686971; HT-1080 IDH1 knockdown viability, ATP luminescence, 48 h; Potency, µM (top dose mostly 46.1 µM), for the others: top-dose activity, negative = toxicity, usual class: cytotoxic;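 also: potency is read from the fitted curve at half-maximal effect; 0% = DMSO wells and -100% = cell-free medium wells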
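Viability of IDH1-knockdown HT-1080 fibrosarcoma cells was assessed by CellTiter-Glo after 48 h at 37 °C with titrated compound; concentration-effect curves were classified by fit quality and response size.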
HT1080-NT tox = kills 2HG-producing HT-1080-NT fibrosarcoma cells; HT-1080-NT fibrosarcoma viability, CellTiter-Glo ATP luminescence, 48 h; AID 686970; 360,000 tested, 1.6% active; Potency, µM (doses to about 46.1 µM), without a hit: at the highest dose activity, negative = less viability, usual class: cytotoxic;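 also: NT is the 2HG producing partner of a matched IDH1 knockdown line; potency is read from the fitted curve at half-maximal effect; 0% = DMSO-treated cells and -100% = media-only wells without cells; nearly all actives have a fitted effect of over 55% in size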
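HT-1080-NT fibrosarcoma cells (2HG-overproducing), 750 cells/well in RPMI with 5% FBS, dosed after 2 h and incubated 48 h at 37C. CellTiter-Glo luminescence normalized to DMSO and no-cell wells; concentration-response curves fitted and classed.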
Giardia killer = Giardia lamblia killing. activity change, % at 7.66 µM, hits read low. Giardia lamblia trophozoite viability. 340,000 tested, 0.15% active; in the data active = activity change below about -80%; inconclusive = between about -30% and that limit;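 also: parasites exposed to compound for two days anaerobically before the ATP read; % is scaled to controls: 0 for no effect and ±100 for the full control effect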
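Luminescence from cellular ATP indicates surviving trophozoites (100 cells/well) following 48 hrs anaerobic compound treatment at 37 deg C; signal develops 15-30 min at room temperature.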
IL-1B inflam inh = inhibitors of inflammasome signaling (IL-1 beta secretion); THP-1 LPS/ATP IL-1B secretion, AlphaLISA, 16 h; active compounds read low; activity change, % at 57.5 µM; 360,000 tested, 4.7% active; in the data active = activity change below about -50%; inconclusive = mostly about -30% to -49%; also: % is scaled to controls: 0 for no effect and ±100 for the full control effect
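THP-1 cells pretreated 1 hr with compounds (up to 57.5 uM final), then stimulated with LPS (250 ng/mL final) plus ATP (1.25 mM final); secreted IL-1B measured by AlphaLISA after 16 hr, decreased signal indicating inhibition.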
Active calls of the source: *; u = inconclusive; x = no result given; [ ] = another dose, or the depositor's remark. Hits are enriched below; roughly 6.5% of the tested compounds scored in any of these assays. Unless noted, calls follow the shape of the dose curve; as a rule, active = well fitted curve in the direction sought with a large enough effect; inconclusive = small, poorly fitted or top-dose-only effect, or another doubt; inactive = no such curve, though single readings can be large; an effect the other way counts as inactive or inconclusive.

SMILES	HepG2 viability	TGFb SMAD3 inh	HT1080 IDH1KD tx	HT1080-NT tox	Giardia killer	IL-1B inflam inh
Cc1ccc(C(=O)NC2CC3CCC(C2)N3Cc2ccco2)cc1 (stereo unspecified)	-11%	-4%	15%	1%	-23	13
Cc1ccccc1-c1nnc(SCC(=O)Nc2cccnc2Cl)o1	-47%	8%	23µM*	18µM*	u	15
COc1cc(/C=C/C(=O)N2CC(C)OC(C)C2)cc(OC)c1OC (stereo unspecified)	-14%	19%	-2%	16%	10	34
CCCCC[C@@H](C)N1C[C@@H](COCc2ccccc2)Oc2cc(N3CC[C@H](O)C3)ccc2S1(=O)=O	x	x	u	u	x	-3
CCc1ccc(CN(C)C(=O)c2cc(COc3c(F)cccc3F)on2)cc1	6%	-6%	17%	7%	-6	-58*
CCOc1ccc(C(=O)NCC(=O)OCc2cc([N+](=O)[O-])cc3c2OCOC3)cc1OCC	15%	15%	9%	14%	-21	16
CCC(C)Nc1nc(Cl)nc(N(C#N)CN2C(=O)c3ccccc3S2(=O)=O)n1 (stereo unspecified)	-37%	u	-23%	-20%	-14	-66*
Cc1ccc2c(c1)[C@H]1[C@H](CO2)[C@H](c2ccccc2)[C@]2(C)C(=O)Nc3cc(F)ccc3C(=O)N12	-14%	-28%	8.2µM*	u	-6	u
COC(=O)c1ccccc1-c1c2ccc(=N)cc-2oc2cc(N)ccc12	-27%	-97%	10µM*	6.5µM*	9	-92*
COc1ccc(NC(=O)N2CCN(C(=O)Nc3ccc(OC)cc3)CC2)cc1	-81%	u	-20%	u	-14	1
CC(C)c1c(C(=O)N/N=C/c2ccoc2)nnn1-c1nonc1N	-1%	4%	0%	-1%	4	-1
Cc1cc(N/N=C/c2ccccc2F)nc(NCc2ccccc2)n1	-18%	-18%	-4%	-7%	-3	-4
CC(=O)Nc1ccc(OCC(=O)N2CCC(Cc3ccccc3)CC2)cc1	-23%	0%	-1%	1%	-3	-53*
Cc1cc(C(=O)c2ccc(Cl)cc2)c(NC(=O)CCl)s1	3%	-27%	u	u	1	-117*
COc1ccc2c(c1)[nH]c1c(N3CCSCC3)ncnc12	-30%	0%	15µM*	u	4	x
CCOc1ccc(C(=O)NC(=S)Nc2cccc(S(=O)(=O)NC3=NCCC3)c2)cc1	9%	-27%	1µM*	0.46µM*	14	0
COc1ccc2oc(C(=O)OCc3c(C)noc3C)c(C)c2c1	-6%	1%	-5%	-7%	26	-107*
COc1ccc(-c2cn[nH]c2-c2ccc(O)cc2O)cc1	3%	-8%	4%	2%	-1	-11
Cc1ccc(NC(=S)NNC(=O)c2c([N+](=O)[O-])c(C)nn2C)cc1	-3%	-2%	5µM*	5.6µM*	6	30
COc1ccc(OC)c2c(/C=C/c3ccc(N(C)C)cc3)ccnc12	9%	0%	x	x	x	x
CN(C(=O)CSc1nccc(=O)[nH]1)C1CCCCC1	-11%	-11%	-3%	-3%[9.24 µM]	-6	30
Cc1ccc(C(=O)N(CCCN(C)C)c2nc3ccc(Cl)cc3s2)cc1C	22µM*	u	23µM*	23µM*	22	-107*
COc1ccc(CCNC(=O)Cn2ccc3cc(S(=O)(=O)N4CCCC4)ccc32)cc1OC	4%	6%	5%	6%	-18	-2
CC(C)[C@H](NC(=O)CCCn1nnc2ccccc2c1=O)C(=O)O	2%	12%	10%	-1%	-5	-73*
COc1ccccc1CNC(=O)C1CCC(CNC(=O)[C@@H]2Cc3ccccc3CN2)CC1 (stereo partly specified)	-6%	1%	-4%	-7%	-7	-18
SMILES	HepG2 viability	TGFb SMAD3 inh	HT1080 IDH1KD tx	HT1080-NT tox	Giardia killer	IL-1B inflam inh
O=C(NCCCCCCCN1CCCCCCC1)C(C1CCCCC1)C1CCCCC1	-3%	18µM*	u	-16%	-5	-82*
CC(C)(C)c1ccccc1OCCOCCN1CCCCCC1	-12%	6%	u	-14%	18	-62*
CNc1ccc(Br)cc(C(=O)/C=C/c2cccc(Cl)c2Cl)c1=O	-34%	u	-7%	0%	-15	-56*
Cc1ccnn1CC(=O)N/N=C/c1ccc([N+](=O)[O-])s1	-122%	11µM*	-21%	u	-96*	30
N#CC1=C(N)Oc2n[nH]c(-c3cccs3)c2C1C1C=CCCC1 (stereo unspecified)	-34%	-6%	3%	-16%	-11	-94*
COc1cc(S(=O)(=O)N2CCN(c3ccccc3F)CC2)c(OC)cc1Cl	-21%	27%	-3%	1%	-6	-22
CCCCN(C=O)c1c(CC)nc2ccc(C(=O)NCCCn3ccnc3)cn12	2%	17%	8%	21%	x	3
NC(=O)CN1C(=O)C(O)(CC(=O)/C=C\c2ccc3c(c2)OCO3)c2ccccc21 (stereo unspecified)	2%	4%	u	u	2	-88*
O=S1(=O)c2ccc(Br)cc2N2CCC[C@@H]2CN1Cc1ccccc1	-22%	u	3.7µM*	u	u	72
O=C(Nc1ccccc1N1CCN(C(=O)c2ccc(Cl)cc2)CC1)c1cccc(F)c1	-7%	-27%	-15%	-9%	-17	-55*
O=C(Nc1ccc(O)cc1C(=O)O)c1ccc(NC(=O)c2ccco2)cc1	-7%	-2%	16%	-3%	10	-17
CC(C)CCNC(=O)c1cccc(Nc2nc3ccccc3n3nnnc23)c1	-67%	u	x	x	x	x
CC1(C)NC(=O)N(CCOc2ccc3c(c2)CCC3)C1=O	-6%	-14%	1%	0%	5	-10
COc1ccc(N2C3=C(CC4=C2CCCC4=O)C(=O)CCC3)cc1	1%	-12%	-13%	-2%	-16	-94*
CCOc1ccc(CCNC(=O)COC(=O)c2n[nH]c3ccccc23)cc1OCC	-11%	-16%	0%	2%	x	-8
CCC(C)NC(=O)c1c(N)n(/N=C/c2ccccn2)c2nc3ccccc3nc12 (stereo unspecified)	0%	20%	1%	-9%	17	-83*
COCCNC(=O)c1cc2c(c(-c3cccc(C#Cc4ccc(OC)c(OC)c4)c3)n1)[C@@H](CCO)N(S(=O)C(C)(C)C)C2 (stereo partly specified)	-6%	-1%	u	u	x	-18
COCCNC(=O)Cn1cc(/C=N/NC(=O)c2ccc(Oc3ccc(O)cc3)cc2)c2ccccc21	-32%	-18%	-21%	-5%	-8	-70*
CCOc1ccc(-c2nc(CN(Cc3ccccc3)C[C@@H]3CCC(=O)N3)c(C)o2)cc1	-30%	u	u	u	2	-81*
COc1cc(OC)c(C=CC(=O)c2ccccc2O)c(OC)c1	-12%	-1%	u	-11%	5	-59*
